Laboratory results taken from PubChem BioAssay AID1634 (National Center for Advancing Translational Sciences (NCATS), 2009).
The whole screen tested about 260,000 compounds, of which about 150 (0.058%) were called active. Entries that show only a call come without a potency. The call rests on the fitted dose curve; in most records, active means well fitted inhibition curve with a large enough effect; inconclusive means small, poorly fitted or top-dose-only effect; inactive means no such curve, though single readings can be large or run the other way. The full list was thinned out, with actives kept by preference.

The compounds below were run against Pyruvate kinase PKM (Homo sapiens) (UniProt P14618) (assay: qHTS Assay for Inhibitors of Human Muscle isoform 2 Pyruvate Kinase). Settings: purified PKM2, ATP generation, Kinase-Glo luminescence; series mostly up to 57.5 µM.
Pyruvate kinase PKM (Homo sapiens), sequence (P14618 whole entry, looked up, canonical isoform): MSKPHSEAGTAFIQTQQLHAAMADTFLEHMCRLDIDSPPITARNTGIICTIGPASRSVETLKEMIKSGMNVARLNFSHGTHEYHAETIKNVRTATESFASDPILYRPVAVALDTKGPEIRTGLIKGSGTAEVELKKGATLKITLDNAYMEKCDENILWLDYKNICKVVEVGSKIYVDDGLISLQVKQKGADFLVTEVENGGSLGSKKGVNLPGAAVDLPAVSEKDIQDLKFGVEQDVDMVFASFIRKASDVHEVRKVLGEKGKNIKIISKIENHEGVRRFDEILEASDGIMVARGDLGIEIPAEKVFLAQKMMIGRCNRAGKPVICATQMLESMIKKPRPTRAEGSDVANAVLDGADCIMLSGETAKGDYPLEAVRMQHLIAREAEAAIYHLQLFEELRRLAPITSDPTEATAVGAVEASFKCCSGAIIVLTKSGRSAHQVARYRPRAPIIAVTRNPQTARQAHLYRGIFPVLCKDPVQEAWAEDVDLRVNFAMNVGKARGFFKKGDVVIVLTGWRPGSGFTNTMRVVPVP
Experimental: NIH Chemical Genomics Center [NCGC] Matthew G. Vander Heiden, M.D., Ph.D. [Harvard Medical School, 77 Avenue Louis Pasteur, Boston, MA 02115] […] ATP generation was detected in a coupled reaction by luciferase-mediated luminescence, an ATP-dependent process. […] The enzyme was assayed at an intermediate level of activity to screen for both inhibitors and activators.
NCGC Assay Protocol Summary: Three uL of substrate mix (at r.t.) in assay buffer (50 mM Imidazole pH7.2, 50 mM KCl, 7 mM MgCl2, 0.01% Tween 20, 0.05% BSA) was dispensed into white solid bottom 1,536 well microtiter plates so that the final concentrations of substrates in the assay were 0.1 mM ADP and 0.5 mM PEP. 23 nL of compound were delivered by a pin tool and 1 uL of enzyme mix in assay buffer (4 degree Celsius) was added. Plates were incubated at room temperature for 1 hour. Two uL of detection mix (Kinase-Glo, Promega; at 4 degree Celsius protected from light) was added and luminescence read by a ViewLux (Perkin Elmer) at 5 second exposure/plate. Data were normalized to the uninhibited and AC100 inhibition (no enzyme). To monitor activation, the first column contained a titration of the activator, NCGC00031955-01 (16-point 1:2 dilutions in duplicate starting at 57 uM) and the first 16 rows of column 4 contained 57 uM of NCGC00031955-01.
Further: nearly all actives have a fitted effect of over 60% in size.
Potency means the concentration at half of the fitted maximal effect.

Compound | Potency
O=S(=O)(c1ccc(Br)cc1)n1ccc2ccccc21 | inactive
O=S(=O)(c1ccc(F)cc1)N1CCN(C(=S)NC2CCCC2)CC1 | inactive
Cc1ccc(NN=Nc2nc3c([nH]2)c(=O)n(C)c(=O)n3C)cc1 | inactive
Cc1ccc(-c2nc(SCC(=O)Nc3ccccc3OC(F)F)c3c(C)c(C(=O)O)sc3n2)cc1 | inactive
CCOc1cccc2c1OC1(CCCCC1)N1N=C(c3cccnc3)CC21 (configuration not stated) | inactive
Oc1ccccc1N1CCN(c2ncnc3sc(-c4ccccc4)cc23)CC1 | inactive
CC(C)NC(=O)CCCn1c(=S)[nH]c2cc3c(cc2c1=O)OCO3 | inactive
Cc1cccc(C)c1NC1=NC(=S)N(c2ccc(N(C)C)cc2)C1(C)C | inactive
N#Cc1nc(COc2ccc(Cl)cc2)oc1N1CCCC1 | inactive
Cn1c(-c2ccc(F)cc2)cnc1SCC(=O)NCc1ccco1 | inactive
COc1ccccc1-n1cnc2cc(NS(=O)(=O)c3ccccc3)ccc21 | inactive
O=c1[nH]c2ccccc2n2c(-c3ccccc3)nnc12 | 25.1 µM (active)
CS(=O)(=O)Nc1cccc(C2=NN(S(=O)(=O)c3ccccc3)C(c3cccs3)C2)c1 (configuration not stated) | inactive
Cc1nnc(SCC2=C(C(=O)O)N3C(=O)C(NC(=O)Cn4nc(C)c(Cl)c4C)C3SC2)s1 (configuration not stated) | inactive
CNC(=O)COc1ccc(S(=O)(=O)Nc2ccccc2)cc1 | inactive
O=C(NCc1cccs1)C1CCN(S(=O)(=O)c2ccc(Cl)cc2)CC1 | inactive
COc1ccc(-c2cn3ccc(C)cc3n2)cc1 | 12.6 µM (active)
O=c1ccc2cc(S(=O)(=O)Nc3ccccc3F)ccc2o1 | inactive
Cc1noc(C)c1S(=O)(=O)Nc1ccc(C(=O)N2CCN(c3ccc(F)cc3)CC2)cc1 | inactive
COc1ccc(-c2nnn(CC(=O)N(CCO)C(C(=O)NC3CCCC3)c3ccc(F)cc3)n2)cc1 (configuration not stated) | inactive
CC(C)(C)C1C/C(=C/c2ccco2)C(=O)/C(=C/c2ccco2)C1 (configuration not stated) | inactive
C=CC(=O)c1ccc2ccccc2c1 | inactive

Compound | Potency
O=C(Nc1ccccc1)c1nnsc1S(=O)(=O)c1ccc(Cl)cc1 | inactive
NC(=S)c1ccc(C(N)=S)o1 | inactive
Cc1ccc(NC(=O)OCCNC(=O)c2ccncc2)cc1 | inactive
CN1CCCN(S(=O)(=O)c2ccc3c(c2)OCCO3)CC1 | inactive
N#CCC(=O)N/N=C/c1cn(Cc2ccc3ccccc3c2)c2ccccc12 | inactive
COc1ccc(-c2ccc(CCC(=O)O)n2NC(=O)c2ccc(C(C)(C)C)cc2)cc1 | inactive
COc1ccccc1C(=O)NCc1nnc(SC(C)C(=O)Nc2nccs2)n1C (configuration not stated) | inactive
O=c1cc(CO)oc(C(Nc2cccc(C(F)(F)F)c2)c2ccccn2)c1O (configuration not stated) | inactive
Cc1ccc2nc(C)cc(N/N=C/c3ccc(F)cc3)c2c1 | inactive
Cc1ccc(S(=O)(=O)c2c(N)n(C)c3nc4ccccc4nc23)cc1 | inactive
O=C(CCSCCc1ccccn1)Nc1nccs1 | inactive
Cc1nc2cc(C(F)(F)F)ccc2n1CCNc1nc(-c2cc(Cl)c(N)c(Cl)c2)cs1 | inactive
COCc1cc(=O)[nH]c(SC)n1 | inactive
COC(=O)c1[nH]c2ccccc2c1NS(=O)(=O)c1ccc(OC)cc1OC | inactive
CN(C(=O)COC(=O)c1cc(-c2ccco2)nc2ccccc12)C1CCS(=O)(=O)C1 (configuration not stated) | inactive
COc1cccc(NC(=O)CSc2nnc(Cc3ccc(OC)c(OC)c3)o2)c1 | inactive
CC(=O)Nc1cccc(OCC(=O)/C=C2\N(C)c3ccccc3C2(C)C)c1 | inactive
CC(C)CCn1cnc2c1c(=O)n(CC(=O)NC(N)=O)c(=O)n2Cc1ccccc1 | inactive
Fc1ccccc1CNC(=S)Nc1ccc(Cl)cc1 | inactive
Cc1ccc(-n2nc(-c3ccco3)cc2C(=O)NCc2cccnc2)cc1 | inactive
COc1ccc(-n2c(SCC(=O)NCc3cccs3)nnc2-c2ccoc2C)cc1 | inactive
N#Cc1nc(Cc2ccccc2)oc1NCCc1ccccc1 | inactive

Compound | Potency
COc1ccc(OC)c(Nc2nc(-c3ccc(O)c(O)c3)cs2)c1 | inactive
CC1=C/C(=N\OS(=O)(=O)c2ccccc2)C=CC1=O | inactive
COc1cc(/C=N\Nc2nc(-c3cccs3)c(NC(C)=O)s2)ccc1O | inactive
CC(C)Oc1ccc(CCC(=O)NNC(=S)NCc2ccccc2)cc1 | inactive
Nc1nc(SCC(=O)N2CCN(S(=O)(=O)c3ccc(Cl)cc3)CC2)n[nH]1 | inactive
COc1ccc2c(c1)C=CC1(O2)N(CCO)c2ccccc2C1(C)C (configuration not stated) | inactive
COc1cccc(Nc2ncccc2C(=O)O)c1 | inactive
Oc1ccc2nc(Cc3ccccc3)[nH]c2c1 | inactive
O=C(CCC(=O)n1ncc2ccccc21)NCc1ccccc1Cl | inactive
COc1ccc(-c2nnc(SC(C)C#N)o2)cc1 (configuration not stated) | inactive
O=c1c2ccccc2nnn1CSc1nnnn1-c1ccccc1 | inactive
Cc1ccc(O)c(CNc2nc3ccccc3[nH]2)c1 | inactive
Cc1ccc(CCC(=O)Nc2ncc(Cc3cc(Cl)ccc3Cl)s2)o1 | inactive
C=CCn1c(SCc2csc(C)n2)nc2scc(-c3ccc(C)o3)c2c1=O | inactive
O=C(NCCN1C(=O)S/C(=C\c2cccnc2)C1=O)c1ccc(S(=O)(=O)N2CCCC2)cc1 | inactive
Cc1ccnc(-n2sc3ccccc3c2=O)n1 | inactive
O=C(Cc1cccs1)Nc1nnc(C2CC2)s1 | inactive
COc1ccc(C(=O)CCc2ccccc2O)c(OC)c1 | inactive
O=C(COc1ccccc1[N+](=O)[O-])N/N=C/c1ccc[nH]1 | inactive
COc1ccc(SC[C@H](Cc2ccccc2)N2CCN(CCc3ccccc3)CCC2=O)cc1 | inactive
Cn1ncc(N2CCN(S(=O)(=O)c3ccc(Br)cc3)CC2)c(Cl)c1=O | inactive
CSC1=NCCN1C(=O)Cc1cccc2ccccc12 | inactive

Compound | Potency
O=S(=O)(c1ccc2ccccc2c1)N1CCN(S(=O)(=O)N2CCOCC2)CC1 | inactive
Cc1nc2nc(COc3ccccc3)[nH]n2c(=O)c1Cc1ccccc1 | inactive
O=c1cc(Cn2nnc(-c3ccc(Cl)cc3)n2)nc2sccn12 | inactive
Cn1c(=O)c2c(nc(SCCNS(=O)(=O)c3ccccc3)n2C)n(C)c1=O | inactive
CSc1nc2ccc(S(=O)(=O)N3CCc4ccccc43)cc2s1 | inactive
CC1=C(C)CC2C(=O)N(c3cccc4ccccc34)C(=O)C2C1 (configuration not stated) | inactive
Cn1c(=O)n(C)c2cc(NS(=O)(=O)c3ccc(F)cc3)ccc21 | inactive
O=C(N/N=C/c1ccc(O)c(O)c1)C1c2ccccc2Oc2ccccc21 | inactive
Cc1cccc(CSc2nc3c(c(=O)n2C)SCC3)c1 | inactive
Cc1ccc(CNC(=O)C2CC(c3ccccc3[N+](=O)[O-])=NO2)o1 (configuration not stated) | inactive
CN(C(=O)CSc1nnc(N)s1)c1c(N)n(Cc2ccccc2)c(=O)[nH]c1=O | inactive
C(=N\N1CCN(c2ccccn2)CC1)/C1=C(N2CCOCC2)C(=C/c2ccccc2)/CC1 | inactive
Oc1ccccc1CNc1ncc(Br)cc1Br | inactive
O=C(Nc1ccc(Br)c2cccnc12)c1ccc(Cn2cc([N+](=O)[O-])cn2)o1 | inactive
COc1cc2c(cc1O)[C@H](Cc1ccc(Oc3cc(C[C@@H]4NCCc5cc(OC)c(O)cc54)ccc3O)cc1)NCC2 | inactive
O=C(Oc1ccc(-c2nc(-c3ccccn3)no2)cc1)c1ccccc1 | 14.1 µM (active)
Cc1ccc(-c2nn(-c3ccccc3)cc2CN(Cc2ccccc2)C(=O)CCC(=O)O)o1 | inactive
CCN(/N=C/c1ccccc1)c1cc(=O)n(C)c(=O)[nH]1 | inactive
O=C(NCc1ccccn1)c1ccc2nc(-c3ccco3)c(-c3ccco3)nc2c1 | inactive
Brc1c(CSc2nncc3ccccc23)nc2ccccn12 | inactive
CCCc1nc2ccccc2c(=O)n1/N=C/c1ccc(O)c(O)c1 | inactive
COc1cccc(C(=O)NNS(=O)(=O)c2ccc(F)cc2)c1 | inactive

Compound | Potency
CCOc1ccc(S(=O)(=O)Nc2nc3cc(OC)ccc3s2)cc1 | inactive
Cc1ccc(NC(=O)c2cc(-c3ccc(C)o3)nc3ccccc23)nc1 | inactive
Cc1ccccc1-c1nnn(CC(=O)c2ccc(S(=O)(=O)N3CCCC3)cc2)n1 | inactive
O=C(CN1CCN(S(=O)(=O)c2ccc(F)cc2)CC1)NC1CC1 | inactive
Cc1ccccc1-n1nc(C)c2c1N=C1C(Cl)=CC(Cl)=CN1C2c1ccc(C(=O)O)cc1 (configuration not stated) | inactive
Cc1ccc(Cn2c(SCC(=O)N/N=C/c3ccccc3OCC(=O)O)nc3ccccc32)cc1 | inactive
CCOC(=O)c1c(C)oc2cc(Br)c(OCC(N)=O)cc12 | inactive
CSc1ccc(/C=N\NC(=O)COc2ccc(Cl)cc2Br)cc1 | inactive
N/C(=N\S(=O)(=O)c1cc(C(F)(F)F)cc(C(F)(F)F)c1)c1cccs1 | inactive
CCOc1cc(/C=N/O)ccc1OCc1ccccc1F | inactive
O=C(Cn1nc(CNc2ccc(Cl)cc2)[n+]2c1CCCCC2)c1ccc(Cl)cc1 | inactive
Cc1cc(C)c2nc(-c3ccco3)cc(C(=O)O)c2c1 | inactive
Cc1ccc(NS(=O)(=O)c2ccc3c(c2)oc(=O)n3C)c(C)c1 | inactive
N#Cc1c2c(c(N3CCN(CCO)CC3)n3c1nc1ccccc13)CCCC2 | inactive
O=C(/C=C/c1ccc(Cl)cc1Cl)c1cccnc1 | inactive
Cc1cc(C)n(-c2ccc3nncn3n2)n1 | inactive
CN1CCN(c2ccc(S(=O)(=O)Nc3ccccc3)cc2[N+](=O)[O-])CC1 | inactive
CCn1c(SCC(=O)N/N=C/C=C/c2ccccc2[N+](=O)[O-])nnc1-c1ccccc1 | inactive
Cc1cc(C)c(C#N)c(SCc2ccc3c(c2)OCO3)n1 | inactive
